Inconclusive results are not listed. The source made the active and inactive calls. Calls come from the whole dose curve; as a rule, active = well fitted cell-killing curve with a large enough effect; inconclusive = small, poorly fitted or top-dose-only effect, or effect the other way; inactive = flat fitted curve, though single readings scatter.
Legend:
Assay in all cases: Primary qHTS to identify gynecologic anti-cancer compounds using libraries of approved drugs and bioactive compounds (AID 1345084); note: nearly all actives have a fitted effect of over 55% in size
C33A = conditions: Gynecologic cancer cell panel viability, ATPlite luminescence, 48 h; series mostly up to 57.5 µM
How it was run: (§1)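 Cells, 1,000 per well, plated 16 h, then exposed 48 h at 37 C to compounds. Viability by ATPlite luminescence after 15 min at room temperature.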

CAOV3 = conditions: Gynecologic cancer cell panel viability, ATPlite luminescence, 48 h; series mostly up to 57.5 µM
How it was run: as §1

CASKI = conditions: Gynecologic cancer cell panel viability, ATPlite luminescence, 48 h; series mostly up to 57.5 µM
How it was run: as §1

Es-2 = conditions: Gynecologic cancer cell panel viability, ATPlite luminescence, 48 h; series mostly up to 57.5 µM
How it was run: as §1

HeLa = conditions: Gynecologic cancer cell panel viability, ATPlite luminescence, 48 h; series mostly up to 57.5 µM
How it was run: as §1

Hek293T = conditions: Gynecologic cancer cell panel viability, ATPlite luminescence, 48 h, control line for the selectivity index; series mostly up to 57.5 µM
How it was run: as §1

JEG-3 = conditions: Gynecologic cancer cell panel viability, ATPlite luminescence, 48 h; series mostly up to 57.5 µM
How it was run: as §1

OV90 = conditions: Gynecologic cancer cell panel viability, ATPlite luminescence, 48 h; series mostly up to 57.5 µM
How it was run: as §1

Measured: Potency

C=C1/C(=C/C=C2\CCC[C@@]3(C)C2CCC3[C@H](C)/C=C/[C@@H](O)C2CC2)C[C@@H](O)C[C@@H]1O (some centres undefined)
inactive: C33A | CAOV3 | CASKI | Es-2 | HeLa | Hek293T | JEG-3 | OV90

Cc1cccc(N2CCN(C(=O)c3cc(S(=O)(=O)N(C)C)ccc3N3CCCC3)CC2)c1C
inactive: C33A | CAOV3 | CASKI | Es-2 | HeLa | Hek293T | JEG-3 | OV90

C[C@@H]1CC[C@]2(C(=O)O)CC[C@]3(C)C(=CCC4[C@@]5(C)CC[C@H](O)[C@](C)(C(=O)O)C5CC[C@]43C)C2[C@]1(C)O (some centres undefined)
inactive: C33A | CAOV3 | CASKI | Es-2 | HeLa | Hek293T | JEG-3 | OV90

CN(C)C(=O)Nc1cc(-c2ccccc2)ccc1N(C)C
inactive: C33A | CAOV3 | CASKI | Es-2 | HeLa | Hek293T | JEG-3 | OV90

O=C(N[C@H]1CCC[C@H](CO)C1)C1CCN(c2nc3cc(Cl)c(-c4ccc(Cl)cc4)cc3o2)CC1
inactive: C33A | CAOV3 | CASKI | Es-2 | HeLa | Hek293T | JEG-3 | OV90

O=C(NCc1nc2ccccc2c(=O)n1-c1ccc(F)cc1)Nc1ccc(Cl)c(C(F)(F)F)c1
inactive: C33A | CAOV3 | CASKI | Es-2 | HeLa | Hek293T | JEG-3 | OV90

O=S1(=O)CCN(Cc2cc(NCC3CCOCC3)c3[nH]c(-c4ccccc4)cc3c2)CC1
inactive: C33A | CAOV3 | CASKI | Es-2 | HeLa | Hek293T | JEG-3 | OV90

Cc1c(F)ccc(C(=O)Nc2cc([N+](=O)[O-])ccc2N2CCN(C)CC2)c1Cl
inactive: C33A | CAOV3 | CASKI | Es-2 | HeLa | Hek293T | JEG-3 | OV90

COc1ccccc1C(=O)Nc1cc2c(cc1N1CCCC1)n(C)c(=O)n2C
inactive: C33A | CAOV3 | CASKI | Es-2 | HeLa | Hek293T | JEG-3 | OV90

Cc1cc(NC(=O)NCCN2CCC(O)(Cc3ccccc3)CC2)c2ccccc2n1
inactive: C33A | CAOV3 | CASKI | Es-2 | HeLa | Hek293T | JEG-3 | OV90

CC(C)(O)c1ccn2c(-c3ccc(F)c(-c4ccc(F)cc4C#N)c3)cnc2c1F
inactive: C33A | CAOV3 | CASKI | Es-2 | HeLa | Hek293T | JEG-3 | OV90

NS(=O)(=O)Nc1ncnc(OCCOc2ncc(Br)cn2)c1-c1ccc(Br)cc1
inactive: C33A | CAOV3 | CASKI | Es-2 | HeLa | Hek293T | JEG-3 | OV90

CCc1cc2c(cc1CC)CC(NCC(O)c1ccc(O)c3[nH]c(=O)ccc13)C2 (centres undefined)
inactive: C33A | CAOV3 | CASKI | Es-2 | HeLa | Hek293T | JEG-3 | OV90

C#CCNCc1cc2cc(OCc3ccccc3)ccc2[nH]1
inactive: C33A | CAOV3 | CASKI | Es-2 | HeLa | Hek293T | JEG-3 | OV90

CNc1cc2[nH]c(=O)n(-c3ccc(NC(=O)NS(=O)(=O)c4ccc(Cl)s4)cc3)c(=O)c2cc1F
inactive: C33A | CAOV3 | CASKI | Es-2 | HeLa | Hek293T | JEG-3 | OV90

C=C1C(=O)OC2/C=C(\CO)CC/C=C(\C=O)C(O)C(OC(=O)C(C)CC)C12 (centres undefined)
inactive: C33A | CAOV3 | CASKI | Es-2 | HeLa | Hek293T | JEG-3 | OV90

COc1ccnc(CS(=O)c2nc3cc(OC(F)F)ccc3[nH]2)c1OC (centres undefined)
inactive: C33A | CAOV3 | CASKI | Es-2 | HeLa | Hek293T | JEG-3 | OV90

O=c1cc(N2CCN(c3cccc(C(F)(F)F)c3)CC2)[nH]c(=O)n1C1CCCCC1
inactive: C33A | CAOV3 | CASKI | Es-2 | HeLa | Hek293T | JEG-3 | OV90

CCCCCc1ccc(/C=C/C(=O)Nc2cc(Cl)ccc2C(=O)O)cc1
inactive: C33A | CAOV3 | CASKI | Es-2 | HeLa | Hek293T | JEG-3 | OV90

CO[C@@H]1[C@H](O)CCC2(CO2)[C@H]1[C@@]1(C)O[C@@H]1CC=C(C)C (some centres undefined)
inactive: C33A | CAOV3 | CASKI | Es-2 | HeLa | Hek293T | JEG-3 | OV90

CCc1ccccc1OC[C@@H](O)CN[C@H]1CCCc2ccccc21
inactive: C33A | CAOV3 | CASKI | Es-2 | HeLa | Hek293T | JEG-3 | OV90

C/C=C/CCC1Cc2cc(O)c(CCCC)c(O)c2C(=O)O1 (centres undefined)
inactive: C33A | CAOV3 | CASKI | Es-2 | HeLa | Hek293T | JEG-3 | OV90

CN(C)CCOC(C)(c1ccccc1)c1ccc(Cl)cc1 (centres undefined)
inactive: C33A | CAOV3 | CASKI | Es-2 | HeLa | Hek293T | JEG-3 | OV90

Reference: PubChem BioAssay (NCATS)
